# From PubChem BioAssay (NCI)
# About 83,000 compounds went through this panel and 20% of them were active in at least one assay; those are over-represented in the sample as a whole.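 48-hour exposure, single concentration, 96-well plates; percent growth endpoint where 0 means no net growth. Active: below 10.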 Unmarked numbers belong to inactive results. Calls of active or inactive are those of the source.
# Assays:
# Experiment in all cases: NCI-60 one-dose screen, 48 h (100 = growth as untreated, 0 = no growth, -100 = all killed)
# Conditions in all cases: 10 µM unless noted
# [1] = system: NCI-H23 lung
# [2] = system: NCI-H226 lung
# [3] = system: NCI-H322M lung
# [4] = system: HOP-62 NSCLC
# [5] = system: NCI-H460 lung
# [6] = system: HOP-92 NSCLC
# [7] = system: NCI-H522 lung
# [8] = system: A549/ATCC NSCLC
# [9] = system: 786-0 renal
# [10] = system: COLO 205 colon
# [11] = system: DU-145 prostate
# [12] = system: K-562 leukemia
# [13] = system: MALME-3M melanoma
# [14] = system: MDA-MB-231 breast
# [15] = system: RXF 393 renal
# [16] = system: SF-268 CNS
# [17] = system: SF-539 CNS
# [18] = system: UACC-257 melanoma
# [19] = system: M14 melanoma
# [20] = system: SF-295 CNS
Compound,growth [1],growth [2],growth [3],growth [4],growth [5],growth [6],growth [7],growth [8],growth [9],growth [10],growth [11],growth [12],growth [13],growth [14],growth [15],growth [16],growth [17],growth [18],growth [19],growth [20]
OC(c1cc2cc(Cl)c(Cl)cc2c2cc(C(F)(F)F)ccc12)C1CCCCN1 (stereo unspecified),-52.9% (active),-72.3% (active),-8.7% (active),-80.7% (active),-71.8% (active),-70.9% (active),-78.4% (active),-84% (active),-78.1% (active),-88.2% (active),-86.2% (active),-63.5% (active),-17.6% (active),-71.3% (active),-96.2% (active),-88.6% (active),-57.9% (active),-73% (active),-80.9% (active),
CN(C)CCCNc1c2ccccc2nc2ccccc12,93.3%,81.1%,110%,88.1%,97.7%,180%,93.7%,96.2%,88.6%,100%,101%,96.8%,100%,85.2%,56.4%,92.9%,89.6%,104%,98%,
O=C(COc1ccc(/C=C2\CSc3ccccc3C2=O)cc1)Nc1nccs1,61.1%,97.9%,87.9%,94.5%,107%,78.8%,7.48% (active),100%,95.7%,117%,130%,-14.2% (active),77.8%,95.6%,,99.6%,111%,97.3%,89.6%,118%
COc1cc(Nc2cc(C)nc(N3CCN(c4ccnc5cc(Cl)ccc45)CC3)n2)cc(OC)c1,9.55% (active),22.9%,8.83% (active),10.1%,2.55% (active),5.3% (active),9% (active),4.7% (active),-13.1% (active),-24.4% (active),2.17% (active),8.3% (active),,-35.1% (active),4.88% (active),15.1%,-16.9% (active),49.2%,4.43% (active),0.307% (active)
CN1CCN(CCCOc2cccc3nc(Nc4cc(Cl)cc(Cl)c4)ccc23)CC1,36.7%,-10.9% (active),3.59% (active),19.8%,-37% (active),3.95% (active),-18.3% (active),0.988% (active),37.3%,-67.4% (active),-23.8% (active),-54.7% (active),-53.5% (active),-44.6% (active),38.8%,16%,7.62% (active),-44.6% (active),-55.7% (active),40.2%
CS(=O)(=O)c1ccc(-n2nc(-c3ccc(Br)cc3)c3ccccc3c2=O)cc1,95%,100%,109%,97.2%,99.1%,85.7%,97%,97.9%,121%,103%,99.2%,90.9%,,90.1%,97.1%,95%,96.2%,97.3%,107%,94%
Cn1cc(-c2nonc2-c2c[nH]c3ccccc23)c2cccnc21,54.4%,30.2%,88.6%,36.5%,21.6%,62.2%,18.4%,36.2%,65.8%,37.6%,67.7%,12.7%,50.5%,59.6%,36.1%,56.5%,41.9%,55%,21.2%,51.4%
Cc1cc(Nc2ccc(C)c(Cl)c2)n2nc(C(F)(F)F)nc2n1,63.6%,21.3%,93.3%,-17.2% (active),69%,-9.25% (active),36.2%,42.5%,-46.2% (active),38.3%,42.5%,54.8%,-15.2% (active),2.77% (active),-9.51% (active),39.4%,33.1%,74.4%,51.7%,
COc1ccc(N=Nc2nccs2)c(O)c1,79.3%,63.6%,88.4%,66.3%,40.4%,52.8%,69.2%,97.2%,18.9%,44.2%,51.3%,,92.1%,35.8%,52.7%,26.4%,40.2%,85.3%,,95%
COc1ccc(Nc2cc(C)nc(N3CCN(c4ccnc5cc(Cl)ccc45)CC3)n2)cc1,41.2%,60.6%,26.9%,36.7%,18.5%,25.3%,38%,26.3%,29.1%,8.4% (active),58%,10.1%,,17.7%,51.4%,52.6%,54.7%,62.6%,27.3%,15.9%
COc1ccc2cc(-c3nn(-c4ccc(C(=O)O)cc4)cc3CO)ccc2c1,97.9%,99.7%,97%,104%,99.1%,102%,82.6%,102%,99.6%,114%,103%,,106%,111%,122%,86.3%,93.1%,103%,,99.1%
OCCNc1nccc(N2CCN(c3ccnc4cc(Cl)ccc34)CC2)n1,80.5%,92.2%,84.2%,56.3%,96.8%,88.7%,65.2%,80.6%,92.8%,65.6%,98.8%,24.2%,,54.9%,77.1%,82.7%,79.6%,84%,68.7%,58%
CC(C)(O)c1cn(CCCCN2C(=O)C(=O)c3ccccc32)nn1,95.8%,94.8%,108%,94.8%,102%,102%,87.4%,99.7%,98.3%,112%,113%,94.3%,105%,99.7%,104%,99.7%,96.4%,103%,97.7%,102%
CN1CCN(c2ccc(Nc3c4ccccc4nc4ccccc34)cc2)CC1,105%,107%,120%,110%,104%,178%,99.7%,98.2%,102%,114%,111%,105%,103%,105%,110%,107%,99.6%,103%,113%,
O=C(Cn1cccc(Nc2ccccc2)c1=O)Nc1ccccc1,113%,103%,114%,105%,106%,97%,110%,106%,106%,107%,111%,108%,,108%,100%,107%,97.1%,99.6%,102%,106%
COc1ccc2nc(NC(=O)CSc3nnc4n3S(=O)(=O)c3ccccc3N4c3ccccc3)sc2c1,87.4%,101%,91.2%,94.7%,104%,46.6%,64.5%,44.8%,101%,96.1%,99.3%,113%,89.7%,77.7%,23%,71.9%,94.3%,103%,100%,73.2%
